PubChem BioAssay (EPA / NIEHS)
Calls of active or inactive are those of the source. The calls were made as follows: active = hit-call score of the fitted dose curve at least 0.9, where 1 is the maximum; inactive = score below 0.9.

How the values were obtained:
[1] = BSK_CASM3C_SRB: Viability Assessment in the BioMAP Diversity Plus: CASM3C Assay (AID 2283050); conditions: primary human coronary artery smooth muscle cells;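 also: total protein by SRB staining as cytotoxicity measure in parallel cultures; cells exposed to compound for 24 h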
[2] = read-out: Thrombomodulin, THBD (gene 7056); assay: BSK_CASM3C_Thrombomodulin: BioMAP Diversity Plus: CASM3C Assay for Thrombomodulin Biomarker Activity (AID 2283051); conditions: primary human coronary artery smooth muscle cells; actives raise or lower the signal;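 also: thrombomodulin protein level measured by ELISA 24 h after dosing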
[3] = read-out: Tissue Factor, F3 (gene 2152); assay: BSK_CASM3C_TissueFactor: BioMAP Diversity Plus: CASM3C Assay for Tissue Factor Biomarker Activity (AID 2283052); conditions: primary human coronary artery smooth muscle cells; actives raise or lower the signal;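 also: cell surface tissue factor protein level read by ELISA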
[4] = read-out: Interferon-gamma inducible Protein 10 (IP10), CXCL10 (gene 3627); assay: BSK_hDFCGF_IP10: BioMAP Diversity Plus: hDFCGF Assay for Interferon-gamma inducible Protein 10 (IP10) Biomarker Activity (AID 2283053); conditions: primary human foreskin fibroblasts; actives raise or lower the signal
Procedure, shortened: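 Primary foreskin fibroblasts, human; 24 h compound exposure; IP-10 by ELISA; bidirectional fit vs DMSO.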

[5] = read-out: Urokinase-type plasminogen activator receptor (uPAR), PLAUR (gene 5329); assay: BSK_CASM3C_uPAR: BioMAP Diversity Plus: CASM3C Assay for Urokinase-type plasminogen activator receptor (uPAR) Biomarker Activity (AID 2283054); conditions: primary human coronary artery smooth muscle cells; actives raise or lower the signal;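 also: cell-surface uPAR protein level quantified by ELISA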
[6] = read-out: Vascular cell adhesion molecule 1 (VCAM1), VCAM1 (gene 7412); assay: BSK_CASM3C_VCAM1: BioMAP Diversity Plus: CASM3C Assay for Vascular cell adhesion molecule 1 (VCAM1) Biomarker Activity (AID 2283055); conditions: primary human coronary artery smooth muscle cells; actives raise or lower the signal;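 also: VCAM-1 protein level quantified by ELISA on the cells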
[7] = read-out: Epidermal growth factor receptor (EGFR), EGFR (gene 1956); assay: BSK_hDFCGF_EGFR: BioMAP Diversity Plus: hDFCGF Assay for Epidermal growth factor receptor (EGFR) Biomarker Activity (AID 2283057); conditions: primary human foreskin fibroblasts; actives raise or lower the signal
Procedure, shortened: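 hDFCGF system, primary human foreskin fibroblasts; compound 24 h; EGFR measured by ELISA; DMSO = negative control/baseline; bidirectional fitting.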

[8] = read-out: Interleukin-8 (IL8), CXCL8 (gene 3576); assay: BSK_hDFCGF_IL8: BioMAP Diversity Plus: hDFCGF Assay for Interleukin-8 (IL8) Biomarker Activity (AID 2283058); conditions: primary human foreskin fibroblasts; actives raise or lower the signal
Procedure, shortened: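 Fibroblast monolayers (human foreskin, hDFCGF) received test chemical for 24 h before ELISA detection of IL-8; either increases or decreases relative to DMSO count as activity.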

[9] = BSK_hDFCGF_Proliferation: Cell Proliferation Assessment in the BioMAP Diversity Plus: hDFCGF Assay (AID 2283059); conditions: primary human foreskin fibroblasts;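 also: curves fitted for both rise and fall of signal versus DMSO baseline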
Procedure, shortened: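 Primary human foreskin fibroblasts, sub-confluent; […]; 10% TCA fix, 0.1% SRB stain, A560 total protein. Gain/loss fitted bidirectionally vs DMSO control.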

SMILES	outcome [1]	outcome [2]	outcome [3]	outcome [4]	outcome [5]	outcome [6]	outcome [7]	outcome [8]	AC50 [9]	AC50 [2]	AC50 [7]	AC50 [4]	outcome [9]	AC50 [1]	AC50 [5]	AC50 [6]	AC50 [8]
CC(COc1ccc(Oc2ccccc2)cc1)Oc1ccccn1 (stereo not given)	inactive	inactive	inactive	inactive	inactive	inactive	inactive	inactive	10.8 µM (active)								
C=C(C)[C@H]1Cc2c(ccc3c2O[C@@H]2COc4cc(OC)c(OC)cc4[C@@H]2C3=O)O1	inactive		inactive	inactive	inactive	inactive		inactive	0.486 µM (active)	0.164 µM (active)	0.771 µM (active)						
CCCCN(CC)c1c([N+](=O)[O-])cc(C(F)(F)F)cc1[N+](=O)[O-]	inactive	inactive	inactive		inactive	inactive	inactive	inactive	27.9 µM (active)			25.5 µM (active)					
C[N+]1(C)CCCCC1	inactive	inactive	inactive	inactive	inactive	inactive	inactive	inactive					inactive				
CSc1nc(NC(C)C)nc(NC(C)C)n1	inactive	inactive	inactive	inactive	inactive	inactive	inactive	inactive					inactive				
CCOP(=S)(OCC)SCCSCC	inactive	inactive	inactive		inactive	inactive	inactive	inactive					inactive				
Nc1c(Cl)cc([N+](=O)[O-])cc1Cl	inactive	inactive	inactive		inactive	inactive	inactive	inactive	27.6 µM (active)			3.97 µM (active)					
Cc1cc(C2CC2)nc(Nc2ccccc2)n1	inactive		inactive		inactive	inactive	inactive	inactive	15 µM (active)	27.8 µM (active)		6.65 µM (active)					
N#CSCSC#N			inactive						0.225 µM (active)	31.3 µM (active)	1.68 µM (active)	1.09 µM (active)		14.6 µM (active)	30.6 µM (active)	19.3 µM (active)	3.03 µM (active)
C#CCC1=C(C)C(OC(=O)C2C(C=C(C)C)C2(C)C)CC1=O (stereo not given)	inactive	inactive	inactive		inactive	inactive	inactive		31.5 µM (active)			29.6 µM (active)					37.8 µM (active)
CC(C)=CC1C(C(=O)OCN2C(=O)C3=C(CCCC3)C2=O)C1(C)C (stereo not given)	inactive	inactive	inactive		inactive		inactive	inactive	15.5 µM (active)			30.1 µM (active)				13.6 µM (active)	
C[Si](Cn1cncn1)(c1ccc(F)cc1)c1ccc(F)cc1	inactive		inactive	inactive	inactive	inactive	inactive	inactive		7.8 µM (active)			inactive				
CC(=NC#N)N(C)Cc1ccc(Cl)nc1	inactive	inactive	inactive	inactive	inactive	inactive	inactive	inactive					inactive				
COP(=O)(OC)OC(Br)C(Cl)(Cl)Br (stereo not given)		inactive	inactive				inactive		2.6 µM (active)			13.9 µM (active)		28.8 µM (active)	32 µM (active)	18.5 µM (active)	37.8 µM (active)
O=c1ccc(=O)[nH][nH]1	inactive	inactive	inactive	inactive	inactive	inactive	inactive	inactive					inactive				
CCOP(=S)(OCC)OC(Cl)C(Cl)(Cl)Cl (stereo not given)	inactive		inactive		inactive	inactive	inactive	inactive		11.4 µM (active)		26.3 µM (active)	inactive				
CCCCOC(=O)c1ccccc1C(=O)O	inactive	inactive	inactive	inactive	inactive	inactive	inactive	inactive					inactive				
CCOC(=O)COc1cc(-c2nn(C)c(OC(F)F)c2Cl)c(F)cc1Cl	inactive	inactive	inactive	inactive	inactive	inactive	inactive	inactive					inactive				
CCCSP(=O)(OCC)Oc1ccc(Br)cc1Cl (stereo not given)	inactive		inactive		inactive	inactive	inactive	inactive	31.7 µM (active)	11.5 µM (active)		20 µM (active)					
